The list is not random: actives were taken first. Their share in the collection is about 4.2%.
esBAF inh – SWI/SNF esBAF complex inhibition; mouse ES cells, Bmi1-luciferase knock-in reporter, 24 h; 100% = twice the neutral-well signal; reporter increase, % at 12.5 µM; 2% of 350,000 active; AID 602393; in the data active means activation above about 40%; inconclusive means no clear call, values can overlap the other calls;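 further: 0% = median of the plate's neutral control wells and 100% = double that signal; a rise in the Bmi1 reporter signal indicates esBAF inhibition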
DAX1 StAR inh – inhibitors of DAX1 repression of SF-1 activated StAR promoter; inhibition, % at 6.8 µM; 1.1% of 370,000 active; HEK293T StAR-luciferase reporter, SF-1/DAX-1 repression relief;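 active means inhibition above the mean over all tested compounds plus 3 SD, cut at about 3.6% in these data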;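 further: 0% = DAX-1 cells with DMSO and 100% = cells lacking DAX-1 with DMSO; higher inhibition means more luminescence from relief of DAX-1 repression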
Wnt bcat act – Wnt/beta-catenin pathway activation. AID 743398. Wnt/beta-catenin reporter cell assay, activator, plate reader. activation, % at 9.35 µM. 1.2% of 300,000 active; in the data active means activation above about 30%, passing the limit was not always enough; inconclusive means no clear call, values can overlap the other calls;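 further: 0% = neutral control wells and 100% = positive control wells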
ssDAF-12 act – activators of S. stercoralis DAF-12 nuclear receptor | 1% of 370,000 active | HEK293 ssDAF-12/GRIP1 lit1-tk-luc reporter, luminescence; % of 3 µM dafachronic acid response | activation, % at 6.8 µM;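 active means activation above the mean over all tested compounds plus 3 SD, cut at about 0.9% in these data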;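 further: 0% = DMSO-only wells and 100% = 3 µM delta7-dafachronic acid wells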
hgDAF12 agonist – agonists of H. glycines DAF-12 nuclear receptor | activation, % at 6.8 µM | 1.8% of 370,000 active | HEK293 GAL4-hgDAF12 UAS-luciferase reporter, agonist luminescence; normalized to butyrate control;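 active means activation above a cutoff set at the mean of all screened compounds plus 3 SD, cut at about 10% in these data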;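 further: 0% = DMSO wells and 100% = sodium butyrate wells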
hcDAF-12 act – activators of H. contortus DAF-12 nuclear receptor; HEK293 hcDAF-12 lit1-tk-luc reporter, luminescence; 0% DMSO, 100% Δ7-dafachronic acid; activation, % at 6.8 µM; 1.4% of 370,000 active; AID 652067;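 active means activation above the mean of all tested compounds plus 3 SD, cut at about 5.5% in these data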;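 further: 100% = response to 3 µM Δ7-dafachronic acid high control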
* = called active by the depositor; u = inconclusive; x = not tested or not shown; ! = a repeat was not active.

SMILES	esBAF inh	DAX1 StAR inh	Wnt bcat act	ssDAF-12 act	hgDAF12 agonist	hcDAF-12 act
O=C(Nc1nc2ccc(Cl)cc2s1)C1CCCO1 (stereo unspecified)	49*	1	x	0	8	1
Cc1cc(/C=C(\C#N)C(=O)NCC2CCCO2)c(C)n1-c1ccc(Cl)cc1 (stereo unspecified)	88*	-1	x	-1	4	-1
CC(C)c1cc2cc3ccc(=O)oc3cc2o1	52*	0	-2	-1	7	0
Cn1c(/C=C/c2ccccc2[N+](=O)[O-])nc2ccccc2c1=O	25	-1	-1	-1	3	0
CC(C)CN1C=C2C(=O)C(C)(OC(=O)C3CCCC3)C(=O)C=C2C=C1c1ccsc1 (stereo unspecified)	-4	0	3	-1	0	1
CCC(=O)N(C)C[C@@H]1Oc2ncc(C3=CCCC3)cc2C(=O)N([C@@H](C)CO)C[C@H]1C	5	x	x	x	x	x
Cc1ccc(C(=O)N/N=C/c2cccnc2)cc1Cl	17	1	-1	1.7*	-1	-1
O=C(N[C@H]1CC[C@@H](CCNC(=O)C2CCOCC2)O[C@@H]1CO)c1ccccn1	0	x	x	x	x	x
Cc1occc1C(=O)n1nnc2ccccc21	x	-1	-3	-1	-2	5.8*
COc1ccc(OC)c(C(=O)COC(=O)c2ccccc2O)c1	42*	1	x	0	3	4
Cc1cc(Cl)ccc1NC(=O)Cn1cncn1	-3	0	-1	-1	-3	-1
CN(C)CC(=O)Nc1ccc2c(c1)[C@@H]1C[C@H](CC(=O)NC3CCCCC3)O[C@@H](CO)[C@@H]1O2	6	x	x	x	x	x
CCN1CCN(c2ccc(NC(=O)c3ccc4c(c3)OCO4)cc2)CC1	11	2	47*	0	12*	2
O=C(CCCOc1ccc(Cl)cc1Cl)Nc1cccnc1	-6	0	x	-1	0	-1
CCN(CC)S(=O)(=O)c1ccc(NN)nc1	x	0	-2	1.4*	-2	-2
CC(C)CC(=O)Nc1ccc2oc(-c3cccnc3)nc2c1	50*	2	x	-1	6	1
Cc1ccc(S(=O)(=O)Nc2ccc3c(c2)C(=O)N([C@H](C)CO)C[C@H](C)[C@H](CN(C)C(=O)Nc2ccccc2)OCCCC[C@H](C)O3)cc1	5	x	x	x	x	x
CC(=O)Nc1ccc(OC/C=C(\C)Cl)cc1	55*	0	x	-1	2	0
O=C(Nc1cccc(Cl)c1)N1C[C@@H]2[C@H](c3ccccc31)[C@H](CO)N2C(=O)C1CCCC1	-1	x	x	x	x	x
COc1cccc(C(=O)NN=C2CCCC2)c1	-1	4.5*	7	1	11*	3
CC(C)(C)C(=O)CSc1nnc(Nc2ccccc2)s1	74*	1	27	-1	7	2
O=C(CCl)c1ccc2[nH]c(=O)oc2c1	-1	-1	36*	-1	3	1
Cc1noc(C)c1C(=O)Nc1nc(-c2cc(F)ccc2F)cs1	74*	0	9	0	2	0
Cc1ccc(C)c(NC(=O)C2COc3ccccc3O2)c1 (stereo unspecified)	17	1	10	-1	3	-2
COC(=O)c1c(-c2ccc(OC)cc2)sc2ccc(N3CCOCC3)cc12	42*	-1	11	-2	0	-3
SMILES	esBAF inh	DAX1 StAR inh	Wnt bcat act	ssDAF-12 act	hgDAF12 agonist	hcDAF-12 act
c1ccc(Cn2nnc(-c3ccccc3)n2)cc1	44*	0	22	-1	8	0
Cc1ccccc1NC(=O)c1sc2nc(N3CCOCC3)c3c(c2c1N)CCCC3	54*	-2	3	-1	3	2
COc1ccc(/C=C(/C(=O)Nc2ccccc2C(=O)N2CCCC2)c2ccccc2)cc1	-6	-1	-1	-2	-3	-1
C[C@@H]1CN([C@@H](C)CO)C(=O)Cc2cc(NC(=O)Nc3ccc(C(F)(F)F)cc3)ccc2O[C@@H]1CN(C)C(=O)NC1CCCCC1	-15	x	x	x	x	x
CCCC(=O)c1ccc(N2CCCCCC2)c(F)c1	52*	0	3	-1	2	-1
COCCNC(=O)C[C@H]1CC[C@@H]2[C@H](COc3ccc(NC(=O)C4CCOCC4)cc3C(=O)N2C)O1	-7	x	x	x	x	x
CCCCOc1ccc(-c2cn3ccccc3n2)cc1[N+](=O)[O-]	x	0	x	-1	11*	1
C[C@H]1CN([C@@H](C)CO)C(=O)c2cccc(N(C)C)c2O[C@H]1CN(C)C(=O)Nc1ccccc1	4	x	x	x	x	x
Nc1ccccc1-c1nnc(-c2ccccc2N)n1N	x	1	-1	2.0*	9	6.0*
CCCc1cc(C(=O)Cc2nc3ccccc3s2)c(O)cc1O	x	1	x	0.9*	5	5.7*
C/C=C/c1ccc2c(c1)O[C@H](CN(C)Cc1cccc(F)c1)[C@H](C)CN([C@@H](C)CO)S2(=O)=O	-2	x	x	x	x	x
C[C@@H]1CCCCO[C@@H](CN(C)S(=O)(=O)c2ccccc2)[C@H](C)CN([C@@H](C)CO)C(=O)c2cc(NC(=O)C3CCCCC3)ccc2O1	0	x	x	x	x	x
COc1ccc(NC(=O)Nc2ccc3c(c2)CC(=O)N([C@H](C)CO)C[C@@H](C)[C@H](CN(C)C(=O)NC(C)C)O3)cc1	6	x	x	x	x	x
CCN(CC)C(=O)OCc1c(-c2cccc(OC)c2)ncc2ccccc12	10	-1	0	-1	-1	-3
COc1ccc(CCNC(=O)c2ccccc2OCc2c(C)noc2C)cc1	4	3.7*	-4	-1	-1	-1
CCOC(=O)c1nn(-c2ccc3ccccc3c2)cc1O	51*	4.4*	u	-2	13*	2
O=C(C[C@@H]1CC[C@H]2[C@@H](COC[C@@H](O)CN2Cc2ccncc2)O1)NCc1ccncc1	-5	x	x	x	x	x
Cc1cccc(Cc2nnc(CCC(=O)N(C)CCc3ccccc3)o2)c1	u	2	0	-1	12*	4
O=C(NNC(=O)c1cccc(-n2cccc2)c1)c1ccccc1	u	3	0	-1	3	0
Brc1ccccc1-n1nnc(-c2cccnc2)n1	u	0	24	0	5	1
C[C@H](CO)N1C[C@H](C)[C@@H](CN(C)S(=O)(=O)c2cccs2)OCCCC[C@H](C)Oc2ccc(NC(=O)CCC(F)(F)F)cc2C1=O	3	x	x	x	x	x
COc1ccc(C(=O)c2ccc(CC#N)s2)cc1	51*	1	x	-1	2	-1
COCC(=O)n1nc(-c2ccc(C)cc2)nc1NCc1ccc(F)cc1	x	0	6	-1	4	1
